According to the supplement of paper PMC11001985:

Each target was assayed with C#CCNC(=O)CCSSCCC(=O)NCCc1ccc(C=O)c(C=O)c1 (assay: lysine labeling ratio R10:1 (500 µM / 50 µM probe), SILAC-ABPP in living cells; higher = lower intrinsic lysine reactivity toward the probe, active = 2 or less). Settings: HeLa; probe concentrations 500 vs 50 µM.
In short: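 The two probe levels, 50 µM and 500 µM, of an alkyne-tagged, disulfide-linked lysine probe were applied to living light and heavy SILAC HeLa cells in PBS at room temperature, and the labels were run in both forward and reverse orientation. Mixed lysates underwent biotin-azide click chemistry, trypsin digestion, neutravidin capture, DTT release and alkylation before LC-MS/MS on a TIMS-TOF Pro. R is the filtered median high-probe/low-probe MS1 peptide ratio for each lysine, summarised as the median over forward and reverse replicates. Nothing above 20 is reported; such values are set to 20.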

UniProt Q13813, sequence (Q13813 whole entry): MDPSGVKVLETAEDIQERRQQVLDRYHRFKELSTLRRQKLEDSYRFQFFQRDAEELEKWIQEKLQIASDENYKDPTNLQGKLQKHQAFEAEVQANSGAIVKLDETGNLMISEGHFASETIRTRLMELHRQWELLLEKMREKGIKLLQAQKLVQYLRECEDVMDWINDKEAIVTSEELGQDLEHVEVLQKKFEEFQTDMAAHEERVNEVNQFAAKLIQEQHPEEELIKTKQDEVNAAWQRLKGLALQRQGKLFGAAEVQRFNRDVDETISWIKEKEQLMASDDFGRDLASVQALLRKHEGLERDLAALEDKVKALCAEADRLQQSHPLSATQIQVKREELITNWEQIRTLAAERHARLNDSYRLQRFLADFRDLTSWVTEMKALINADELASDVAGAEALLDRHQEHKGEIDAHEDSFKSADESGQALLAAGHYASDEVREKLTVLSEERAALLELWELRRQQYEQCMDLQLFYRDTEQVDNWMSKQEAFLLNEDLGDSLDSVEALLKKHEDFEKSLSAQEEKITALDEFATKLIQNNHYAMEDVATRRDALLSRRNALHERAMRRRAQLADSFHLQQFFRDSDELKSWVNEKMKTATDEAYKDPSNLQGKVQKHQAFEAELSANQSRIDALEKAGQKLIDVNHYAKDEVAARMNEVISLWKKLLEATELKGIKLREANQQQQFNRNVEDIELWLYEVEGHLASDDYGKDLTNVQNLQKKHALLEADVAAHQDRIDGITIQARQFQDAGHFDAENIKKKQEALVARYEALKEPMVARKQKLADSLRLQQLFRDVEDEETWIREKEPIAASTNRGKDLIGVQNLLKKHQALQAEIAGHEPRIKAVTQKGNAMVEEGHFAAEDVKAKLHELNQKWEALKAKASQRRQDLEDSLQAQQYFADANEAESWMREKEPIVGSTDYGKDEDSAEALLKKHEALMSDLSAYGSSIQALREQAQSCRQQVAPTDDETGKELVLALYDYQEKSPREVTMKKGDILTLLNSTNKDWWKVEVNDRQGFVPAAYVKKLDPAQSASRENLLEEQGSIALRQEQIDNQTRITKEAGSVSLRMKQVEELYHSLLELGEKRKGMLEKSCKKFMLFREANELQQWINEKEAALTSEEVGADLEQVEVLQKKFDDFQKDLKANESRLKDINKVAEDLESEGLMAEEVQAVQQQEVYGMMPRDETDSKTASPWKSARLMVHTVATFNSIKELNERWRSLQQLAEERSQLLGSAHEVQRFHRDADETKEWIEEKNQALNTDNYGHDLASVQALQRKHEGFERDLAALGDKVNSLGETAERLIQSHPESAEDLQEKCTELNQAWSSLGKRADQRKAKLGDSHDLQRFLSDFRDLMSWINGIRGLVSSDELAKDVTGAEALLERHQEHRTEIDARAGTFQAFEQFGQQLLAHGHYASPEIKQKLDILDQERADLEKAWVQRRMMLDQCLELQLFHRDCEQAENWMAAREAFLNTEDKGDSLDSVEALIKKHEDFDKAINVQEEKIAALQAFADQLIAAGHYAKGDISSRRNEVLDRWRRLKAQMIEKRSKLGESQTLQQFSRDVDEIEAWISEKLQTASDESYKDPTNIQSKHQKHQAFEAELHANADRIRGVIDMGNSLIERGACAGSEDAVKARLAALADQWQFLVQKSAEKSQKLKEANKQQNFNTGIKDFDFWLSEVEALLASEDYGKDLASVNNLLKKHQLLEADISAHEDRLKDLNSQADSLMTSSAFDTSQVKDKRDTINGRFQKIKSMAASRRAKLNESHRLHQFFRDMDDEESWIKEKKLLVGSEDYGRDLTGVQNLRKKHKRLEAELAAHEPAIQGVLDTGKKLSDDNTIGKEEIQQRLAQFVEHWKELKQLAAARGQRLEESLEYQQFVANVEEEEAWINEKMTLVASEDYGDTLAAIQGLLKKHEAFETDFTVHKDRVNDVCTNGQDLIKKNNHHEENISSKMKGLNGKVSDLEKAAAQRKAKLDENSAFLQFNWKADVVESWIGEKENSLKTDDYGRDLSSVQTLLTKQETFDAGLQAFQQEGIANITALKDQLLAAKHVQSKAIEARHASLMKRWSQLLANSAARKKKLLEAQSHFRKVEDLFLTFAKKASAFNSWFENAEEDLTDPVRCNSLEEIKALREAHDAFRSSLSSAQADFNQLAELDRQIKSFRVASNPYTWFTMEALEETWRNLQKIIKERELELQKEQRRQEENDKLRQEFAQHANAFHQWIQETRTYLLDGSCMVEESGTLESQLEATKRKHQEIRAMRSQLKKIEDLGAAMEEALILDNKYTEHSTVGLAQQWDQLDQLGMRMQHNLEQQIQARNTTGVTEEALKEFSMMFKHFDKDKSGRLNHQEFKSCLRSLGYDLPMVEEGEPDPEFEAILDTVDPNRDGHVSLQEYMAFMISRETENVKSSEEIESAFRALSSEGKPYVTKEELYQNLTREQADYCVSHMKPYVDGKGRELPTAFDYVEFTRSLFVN
UniProt O95864, sequence (O95864 whole entry): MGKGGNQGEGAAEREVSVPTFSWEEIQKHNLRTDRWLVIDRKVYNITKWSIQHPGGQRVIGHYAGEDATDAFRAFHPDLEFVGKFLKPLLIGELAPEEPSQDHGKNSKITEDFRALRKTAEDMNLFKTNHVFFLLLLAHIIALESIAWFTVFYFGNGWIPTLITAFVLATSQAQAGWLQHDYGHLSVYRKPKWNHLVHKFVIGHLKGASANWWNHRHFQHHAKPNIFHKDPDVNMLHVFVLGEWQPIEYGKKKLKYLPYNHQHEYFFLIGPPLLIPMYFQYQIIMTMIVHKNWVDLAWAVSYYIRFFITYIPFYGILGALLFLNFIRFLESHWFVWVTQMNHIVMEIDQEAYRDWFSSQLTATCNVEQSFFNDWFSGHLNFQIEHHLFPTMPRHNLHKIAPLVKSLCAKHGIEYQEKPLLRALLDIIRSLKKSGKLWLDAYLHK
UniProt P02786, sequence (P02786 whole entry, looked up): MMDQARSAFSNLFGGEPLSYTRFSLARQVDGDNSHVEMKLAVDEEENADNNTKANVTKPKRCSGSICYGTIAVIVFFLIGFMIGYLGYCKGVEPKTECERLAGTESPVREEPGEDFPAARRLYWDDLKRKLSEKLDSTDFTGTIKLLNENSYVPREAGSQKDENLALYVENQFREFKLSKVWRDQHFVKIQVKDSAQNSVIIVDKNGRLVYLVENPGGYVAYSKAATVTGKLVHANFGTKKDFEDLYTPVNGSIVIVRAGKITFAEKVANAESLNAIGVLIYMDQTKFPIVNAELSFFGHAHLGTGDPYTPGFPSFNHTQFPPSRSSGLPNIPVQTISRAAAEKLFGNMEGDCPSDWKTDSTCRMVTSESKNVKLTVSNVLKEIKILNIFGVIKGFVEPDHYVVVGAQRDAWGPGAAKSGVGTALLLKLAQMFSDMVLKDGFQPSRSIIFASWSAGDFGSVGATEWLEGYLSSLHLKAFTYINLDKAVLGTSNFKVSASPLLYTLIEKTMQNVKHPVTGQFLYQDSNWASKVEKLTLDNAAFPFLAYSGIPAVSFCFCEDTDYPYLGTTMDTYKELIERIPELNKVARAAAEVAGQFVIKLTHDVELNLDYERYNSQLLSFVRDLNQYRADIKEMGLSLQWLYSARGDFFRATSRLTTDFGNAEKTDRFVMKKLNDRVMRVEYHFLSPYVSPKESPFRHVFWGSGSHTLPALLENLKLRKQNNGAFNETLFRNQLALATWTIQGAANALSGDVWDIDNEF
UniProt Q9H4F8, sequence (Q9H4F8 whole entry): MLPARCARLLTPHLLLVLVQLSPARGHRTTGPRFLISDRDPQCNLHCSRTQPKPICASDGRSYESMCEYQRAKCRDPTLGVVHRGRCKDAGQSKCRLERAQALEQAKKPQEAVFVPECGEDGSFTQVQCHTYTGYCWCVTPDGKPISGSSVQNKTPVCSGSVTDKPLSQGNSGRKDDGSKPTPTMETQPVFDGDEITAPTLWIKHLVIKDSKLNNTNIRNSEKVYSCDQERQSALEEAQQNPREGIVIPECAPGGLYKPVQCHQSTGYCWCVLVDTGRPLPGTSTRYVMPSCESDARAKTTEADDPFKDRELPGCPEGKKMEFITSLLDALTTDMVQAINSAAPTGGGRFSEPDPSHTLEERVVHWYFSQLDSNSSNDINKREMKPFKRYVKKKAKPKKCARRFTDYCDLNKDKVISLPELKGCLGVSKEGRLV
UniProt P00387, sequence (P00387 whole entry): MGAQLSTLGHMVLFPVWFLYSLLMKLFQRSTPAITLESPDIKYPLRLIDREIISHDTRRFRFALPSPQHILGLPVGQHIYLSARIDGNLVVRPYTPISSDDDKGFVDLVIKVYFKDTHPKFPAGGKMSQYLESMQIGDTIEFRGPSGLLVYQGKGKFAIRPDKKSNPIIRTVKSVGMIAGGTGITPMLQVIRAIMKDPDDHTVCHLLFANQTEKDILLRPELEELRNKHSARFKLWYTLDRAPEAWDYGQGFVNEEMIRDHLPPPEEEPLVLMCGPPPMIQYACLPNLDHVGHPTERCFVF
UniProt P13667, sequence (P13667 whole entry): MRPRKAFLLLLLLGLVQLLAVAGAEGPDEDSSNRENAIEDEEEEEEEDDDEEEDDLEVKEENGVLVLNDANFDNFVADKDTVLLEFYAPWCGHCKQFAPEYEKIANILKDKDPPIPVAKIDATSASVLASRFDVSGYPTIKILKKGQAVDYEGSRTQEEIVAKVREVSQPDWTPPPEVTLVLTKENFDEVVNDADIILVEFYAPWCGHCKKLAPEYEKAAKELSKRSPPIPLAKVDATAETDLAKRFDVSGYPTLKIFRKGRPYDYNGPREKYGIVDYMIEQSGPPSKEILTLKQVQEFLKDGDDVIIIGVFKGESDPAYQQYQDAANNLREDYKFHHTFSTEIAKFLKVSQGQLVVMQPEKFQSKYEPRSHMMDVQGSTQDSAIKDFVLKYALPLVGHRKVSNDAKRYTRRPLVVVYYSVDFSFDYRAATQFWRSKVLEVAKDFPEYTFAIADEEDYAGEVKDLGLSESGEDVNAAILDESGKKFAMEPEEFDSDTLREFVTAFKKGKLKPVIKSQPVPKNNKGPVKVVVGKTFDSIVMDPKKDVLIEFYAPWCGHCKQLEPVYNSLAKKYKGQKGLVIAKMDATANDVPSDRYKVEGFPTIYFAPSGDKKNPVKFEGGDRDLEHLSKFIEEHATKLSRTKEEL

Lysine labeling ratio R10:1, inactive:
UniProt P63218 (lysine site: K12) 5.18
UniProt Q99623 (lysine site: K147) 3.43
TFRC (lysine site: K145) (UniProt P02786) 2.7
PDIA3 (lysine site: K130) (UniProt P30101) 3.07
CALD1 (lysine site: K605) (UniProt Q05682) 3.32
UniProt Q16363 (lysine site: K1068) 2.52
MCAM (lysine site: K551) (UniProt P43121) 5.15
IARS (lysine site: K382) (UniProt P41252) 3.02
TMEM97 (lysine site: K130) (UniProt Q5BJF2) 3.33
MYH9 (lysine site: K656) (UniProt P35579) 2.88
FH (lysine site: K66) (UniProt P07954) 2.79
PTPRF (lysine site: K1016) (UniProt P10586) 3.97
SPTAN1 (lysine site: K241) (UniProt Q13813) 7.04
SPTAN1 (lysine site: K39) (UniProt Q13813) 2.65
ITGA1 (lysine site: K259) (UniProt P56199) 4.65
FAT4 (lysine site: K2566) (UniProt Q6V0I7) 2.59
IDE (lysine site: K364) (UniProt P14735) 2.3
UniProt P46781 (lysine site: K52) 2.39
SLC3A2 (lysine site: K298) (UniProt P08195) 6.33
VIM (lysine site: K439) (UniProt P08670) 8.7
ROBO1 (lysine site: K503) (UniProt Q9Y6N7) 7.35
UniProt P62873 (lysine site: K15) 3.12

Lysine labeling ratio R10:1, active:
PSMA3 (lysine site: K65) (UniProt P25788) 1.97
FLOT1 (lysine site: K54) (UniProt O75955) 0.737
CCT5 (lysine site: K214) (UniProt P48643) 1.21
SMOC1 (lysine site: K381) (UniProt Q9H4F8) 1.04
LMO7 (lysine site: K1455) (UniProt Q8WWI1) 1.37
ITGA3 (lysine site: K620) (UniProt P26006) 1.8
SEMA3C (lysine site: K731) (UniProt Q99985) 0.505
NUMA1 (lysine site: K1667) (UniProt Q14980) 0.807
STMN1 (lysine site: K53) (UniProt P16949) 1.68
PLXNB2 (lysine site: K1159) (UniProt O15031) 1.75
CYB5R3 (lysine site: K164) (UniProt P00387) 1.79
FADS2 (lysine site: K108) (UniProt O95864) 1.75
TXNDC5 (lysine site: K429) (UniProt Q8NBS9) 0.74
PLS3 (lysine site: K59) (UniProt P13797) 1.41
PPIB (lysine site: K98) (UniProt P23284) 1.78
PDIA4 (lysine site: K145) (UniProt P13667) 0.551
EPRS (lysine site: K666) (UniProt P07814) 0.985
FZD6 (lysine site: K149) (UniProt O60353) 0.883
